From PubChem BioAssay AID1022 (Emory University Molecular Libraries Screening Center, 2008)
“And” between values parts separate entries of the source, which are not always exact repeats. Equal values may be shown once. The whole screen tested about 220,000 compounds, of which about 3,300 (1.5%) were called active.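 The calls were made as follows: active = compounds that cut the protein-peptide binding signal by more than 50% relative to plate controls in a single-dose test; inactive = the rest.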 Shown is part of a subset that was picked to be rich in actives. Some compounds were tested as several samples or in several runs, with calls that do not always agree.

Biological target: Induced myeloid leukemia cell differentiation protein Mcl-1 (Homo sapiens) (UniProt Q07820)
Sequence (Q07820 whole entry, looked up): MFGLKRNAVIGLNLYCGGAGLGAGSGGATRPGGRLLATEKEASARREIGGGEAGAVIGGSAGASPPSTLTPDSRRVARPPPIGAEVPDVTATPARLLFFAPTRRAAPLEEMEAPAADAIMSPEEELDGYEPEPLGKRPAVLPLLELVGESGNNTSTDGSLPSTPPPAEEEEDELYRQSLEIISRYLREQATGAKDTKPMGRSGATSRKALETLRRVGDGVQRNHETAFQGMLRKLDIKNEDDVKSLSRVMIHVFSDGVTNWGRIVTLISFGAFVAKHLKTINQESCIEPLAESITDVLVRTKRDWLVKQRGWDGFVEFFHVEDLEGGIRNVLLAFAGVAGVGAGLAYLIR
Assay: disruptors of Mcl-1 and Noxa BH3 peptide – biochemical, TR-FRET, 1536-well, primary screen (AID 1022);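 also: His-tagged Mcl-1 with rhodamine Noxa BH3 peptide and terbium anti-His antibody; 0% = Mcl-1 plus Noxa peptide wells and 100% = peptide-only wells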
Settings: TR-FRET Mcl-1/Noxa peptide binding, 2 h; at 21.7 µM; stronger effect = higher value

SMILES	inhibition
O=S(=O)([N-]c1nc2ccccc2nc1-[n+]1ccc(Cc2ccccc2)cc1)c1ccc(Br)s1	15.5% (inactive)
O=c1cc(CN2CCN(S(=O)(=O)/C=C/c3ccccc3)CC2)c2ccc(O)cc2o1	57.9% (active)
Nn1c(SCc2ccccc2)nnc1C1CCCCC1	19.7% (inactive)
Nc1nnnn1/N=C/c1cc([N+](=O)[O-])ccc1O	-18% (inactive)
Cc1ccc(OC(=O)c2c(C)nn(-c3ccccc3)c2C)cc1	-10.1% (inactive)
CC(=O)Nc1cccc(C(=O)Nc2nc(C)cs2)c1	18.4% (inactive)
COc1ccc(CCNC(=O)C2CC3Cn4c(nc5cc(C)c(C)cc54)C3N2C)cc1 (configuration not stated)	-4.09% (inactive)
CCN1C(=O)/C(=C2/Sc3ccccc3N2CCCS(=O)(=O)O)SC1=S	23% (inactive) and 61.3% (active)
CC(=O)Nc1ccc(C(=O)/C=C/c2ccc[nH]2)cc1	15.7% (inactive)
COc1ccc(NC(=O)COc2ccc(C(=O)OCC(=O)N(C)C3CCS(=O)(=O)C3)cc2OC)cc1 (configuration not stated)	-10.9% (inactive)
COc1ccc(-c2ccc(OC(=O)NC3CCS(=O)(=O)C3)cc2)cc1 (configuration not stated)	-3.15% (inactive)
CCOc1ccc(-c2n[nH]c(=S)n2/N=C/c2cc3c(cc2[N+](=O)[O-])OCO3)cc1	48.5% (inactive)
CCCCNC(=O)OCCSCCS(=O)(=O)c1ccc(Cl)cc1	-6.78% (inactive)
O=C(NCC(c1cccs1)N1CCOCC1)c1cc(-c2ccccn2)nc2ccccc12 (configuration not stated)	-1.37% (inactive)
COC(=O)c1ccc(S(=O)(=O)NCc2ccccc2)n1C	8.72% (inactive)
C=CCn1c(SCC(=O)CC(=O)OCC)nc2cc(C(=O)N3CCC(C(N)=O)CC3)ccc2c1=O	-5.71% (inactive)
Cn1c(SCC(=O)N2CCOCC2)nnc1-c1ccc2ncccc2c1	-9.25% (inactive)
COc1ccc(NC(=O)/C(C#N)=C\c2cc(OC)c(OCc3ccc(C(=O)O)cc3)cc2Br)cc1	61.8% (active)
CSc1nnc(SCc2nc3sc(C(=O)O)c(C)c3c(=O)[nH]2)s1	70.6% (active)
O=C(O)CC1(CC(=O)Nc2cccc(C(F)(F)F)c2)CCCC1	-33.1% (inactive)
COc1ccc(S(=O)(=O)N(CC(=O)N/N=C/c2ccccc2C(=O)O)c2ccccc2OC)cc1	12.8% (inactive)

SMILES	inhibition
Fc1ccccc1OCCSc1nc2ccccc2o1	60.4% (active)
CCOC(=O)C1CCN(C(=O)Nc2cccc(OC)c2)CC1	-13.3% (inactive)
Cc1ccc(/C=N/NC(=S)Nc2cccc(S(=O)(=O)N(C)C)c2)o1	-90.2% (inactive)
Cc1ccc(S(=O)(=O)N/N=C\c2cc3c(cc2[N+](=O)[O-])OCO3)cc1	35.1% (inactive)
CCCc1nc2oc3c(=O)[nH]cnc3c2c2c1COC(C)(C)C2	-3.33% (inactive)
Cc1ccc(S(=O)(=O)NNC(=S)NC(C)(C)C)cc1	-14.3% (inactive)
CN(C)c1ccc(C(CNC(=O)c2ccc(F)cc2)c2c[nH]c3ccccc23)cc1 (configuration not stated)	75.8% (active)
Cc1cc(C)c(C2C3=C(Nc4c2c(C)nn4-c2ccccn2)c2ccccc2C3=O)c(C)c1 (configuration not stated)	12.5% (inactive)
CC(NCc1ccccc1OC1CCCC1)c1ccccc1 (configuration not stated)	-3.22% (inactive)
C=CCn1c(SCC(=O)Nc2nc3ccccc3s2)nnc1-c1ccccc1O	8.54% (inactive)
COc1cc(OC)c(C(=O)Nc2ccc(N(C)C)cc2)cc1OC	51.8% (active)
CC(=O)N/C(=C\c1ccc(F)cc1)C(=O)NC(Cc1ccccc1)C(=O)O (configuration not stated)	-9.17% (inactive)
CC(C)Cc1ccc(C(C)C(=N)N)cc1 (configuration not stated)	4.15% (inactive)
Cc1ccc(OS(=O)(=O)c2ccc(-c3csc(C)n3)s2)c(C)c1	10.9% (inactive)
O=C1N(c2ccccc2)C(=Nc2ccccc2)SC12CC2	1.01% (inactive)
C=CCNC(=S)N1CCc2[nH]c3ccccc3c2C1	2.21% (inactive)
COc1cc2c(cc1O)[C@H](Cc1ccc(Oc3cc(C[C@@H]4NCCc5cc(OC)c(O)cc54)ccc3O)cc1)NCC2	64.4% (active)
CCN(c1ccc(NC(=O)COC(=O)CCc2nc3ccccc3n2-c2ccccc2)cc1)C(C)C	79.3% (active)
O=C(Nc1ccccc1C(F)(F)F)N1CCCC1c1cccnc1 (configuration not stated)	-4.25% (inactive)
Cc1coc2c(O)cc3c(c12)OC1(N2CCCCC2)C(=O)NCCCC31 (configuration not stated)	62.4% (active)
CCCN(CCC)S(=O)(=O)c1ccc(C(=O)NNC(=O)c2cc(OC)c(OC)c(OC)c2)cc1	14.9% (inactive)
